Measured values from PubChem BioAssay (NCATS).
Inconclusive results are not listed. Activity calls are given as the source filed them. Unless noted, calls follow the shape of the full dose curve.

Experiments:
[1] = target: Bile acid receptor (Homo sapiens) (UniProt Q96RI1); experiment: qHTS assay for small molecule antagonists of farnesoid X receptor signaling (AID 588526); also: % is scaled to controls: 0 for no effect and ±100 for the full control effect
Procedure, shortened: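 Antagonist mode: titrated compounds tested against chenodeoxycholic acid stimulation (normalized to 50 uM CDCA and DMSO) in GeneBLAzer HEK293T cells for 16 h. Beta-lactamase read by CCF4 fluorescence; IC50 from Hill fits.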

[2] = target: Bile acid receptor (Homo sapiens) (UniProt Q96RI1); experiment: qHTS assay for small molecule agonists of farnesoid X receptor signaling (AID 588527); settings: HEK293T FXR-UAS-bla, beta-lactamase ratio, 16 h; stronger effect = higher value;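 also: series mostly up to about 77 µM; 0% = vehicle basal and 100% = reference agonist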
Procedure, shortened: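 FXR-UAS-bla HEK293T, 10% dialyzed FBS; cpds up to 92 uM titration, 16 h 37 C; CCF4 dye 2 h RT; fluorescence. Normalized to chenodeoxycholic acid 100 uM (100%) and DMSO (0%); Hill fit gives EC50, efficacy.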

[3] = target: Glucocorticoid receptor (Homo sapiens) (UniProt P04150); experiment: qHTS assay for small molecule agonists of glucocorticoid receptor signaling (AID 588532; active = well fitted curve in the direction sought with a large enough effect in the signal ratio, with a control signal flat; the % refers to the signal ratio;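 also: 100% = dexamethasone at 0.1 µM and 0% = DMSO only wells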); settings: HeLa MMTV-bla, beta-lactamase ratio, agonist, 18 h; stronger effect = higher value; percent of dexamethasone control, DMSO zero
Procedure, shortened: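 MMTV-bla HeLa beta-lactamase reporter cells in 1% charcoal/dextran FBS medium, compounds up to 92 uM for 18 h at 37 C, CCF4 readout; normalized to 0.1 uM dexamethasone (100%), EC50 and efficacy from Hill fits.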

[4] = qHTS assay for small molecule antagonists of peroxisome proliferator-activated receptor delta signaling (AID 588535; active = well fitted inhibition curve with a large enough effect in the signal ratio, with a control signal flat, not every such curve was filed as active; the % refers to the signal ratio;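 as to max response: cells co-treated with a PPAR-delta agonist as stimulator during compound exposure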); settings: HEK293T PPARd-UAS-bla, beta-lactamase FRET ratio, 18 h; 460 nm channel
Procedure, shortened: (§1)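 Beta-lactamase reporter read-out (405 nm excitation, 460/530 nm emission) after CCF4 loading for 2 hrs at RT. HEK293T PPAR-delta-UAS-bla cells, 2% charcoal/dextran FBS, compounds for 18 hrs at 37 C. Hill fit gave IC50 and efficacy.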

[5] = target: Peroxisome proliferator-activated receptor delta (Homo sapiens) (UniProt Q03181); experiment: as above
Procedure, shortened: as §1

[6] = target: Peroxisome proliferator-activated receptor gamma (Homo sapiens) (UniProt P37231); experiment: qHTS assay for small molecule antagonists of peroxisome proliferator-activated receptor gamma signaling (AID 588537; active = well fitted inhibition curve with a large enough effect in the signal ratio, with a control signal flat, not every such curve was filed as active; the % refers to the signal ratio;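 also: reporter cells co-stimulated with 50 nM rosiglitazone agonist during compound treatment; % of control where 0% means no effect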)
Procedure, shortened: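 Read-out: CCF4 fluorescence (ex 405, em 460/530 nm) after 2 h at RT. Cells were HEK293 carrying a UAS-bla reporter and treated 16 h at 37 C with compound plus rosiglitazone (50 nM final). Normalized to rosiglitazone and DMSO.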

[7] = target: Vitamin D3 receptor (Homo sapiens) (UniProt P11473); experiment: qHTS assay for small molecule antagonists of vitamin D receptor signaling (AID 588541);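 also: receptor activated by calcitriol during compound treatment; series mostly up to about 77 µM; % is scaled to controls: 0 for no effect and ±100 for the full control effect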
Procedure, shortened: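 VDR-UAS-bla HEK293T cells in 2% charcoal-stripped FBS were stimulated with 1-alpha,25-dihydroxyvitamin D3 (3 nM final) plus compound for 16 h at 37 C. The beta-lactamase CCF4 readout was normalized to 50 nM agonist and DMSO, and Hill fits gave IC50.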

[8] = qHTS assay for small molecule agonists of retinoid X receptor alpha signaling (AID 588544); settings: HEK293T RXRa-UAS-bla, beta-lactamase reporter, 18 h; 530 nm emission; also: potency is read from the fitted curve at half-maximal effect;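 as to activation: 0% = DMSO basal wells and 100% = reference agonist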
[9] = target: Retinoic acid receptor RXR-alpha (Homo sapiens) (UniProt P19793); experiment: as above
[10] = target: Thyroid hormone receptor beta (Homo sapiens) (UniProt P10828); experiment: qHTS assay for small molecule agonists of thyroid hormone receptor beta signaling (AID 588545)
Procedure, shortened: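 Cells (2500/well) were seeded, incubated 4 hrs at 37 C, dosed with a compound series, incubated 18 hrs, loaded with CCF4 dye for 2 hrs at RT, then read for fluorescence. Data were scaled between DMSO (0%) and 10 nM T3 (100%).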

[11] = qHTS assay for small molecule antagonists of retinoid X receptor alpha signaling (AID 588546; active = well fitted inhibition curve with a large enough effect in the signal ratio, with a control signal flat, not every such curve was filed as active; the % refers to the signal ratio;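 also: cells stimulated with 9-cis-retinoic acid as agonist; % is scaled to controls: 0 for no effect and ±100 for the full control effect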); settings: HEK293T RXRa-UAS-bla, beta-lactamase ratio, antagonist mode; measured here: W530 green channel, cytotoxicity proxy
Procedure, shortened: (§2)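 Beta-lactamase reporter inhibition, read as CCF4 fluorescence ratio (ex 405, em 460/530 nm) after 2 h at RT. HEK293T UAS-bla cells, 2500/well, were stimulated with 9-cis-RA at 500 or 100 nM final alongside test compound for 18 h at 37 C.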

[12] = target: Retinoic acid receptor RXR-alpha (Homo sapiens) (UniProt P19793); experiment: as above; settings: HEK293T RXRa-UAS-bla, beta-lactamase ratio, antagonist mode
Procedure, shortened: as §2

[13] = target: Thyroid hormone receptor beta (Homo sapiens) (UniProt P10828); experiment: qHTS assay for small molecule antagonists of thyroid hormone receptor beta signaling (AID 588547; active = well fitted inhibition curve with a large enough effect in the signal ratio, with a control signal flat, not every such curve was filed as active; the % refers to the signal ratio;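 also: cells stimulated with 0.4 nM T3 agonist during compound exposure; series mostly up to about 77 µM; % is scaled to controls: 0 for no effect and ±100 for the full control effect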); settings: TR-UAS-bla HEK293, beta-lactamase ratio, antagonist mode, 18 h
Procedure, shortened: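 TR-UAS-bla GripTite HEK293 cells in 2% charcoal/dextran FBS medium; compounds 0.59 nM to 92 uM with T3 at 0.4nM final, 18 h at 37 C. Beta-lactamase read by CCF4 fluorescence (460/530 nm); Hill fits gave IC50 and efficacy.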

[14] = target: Luciferin 4-monooxygenase (Photinus pyralis) (UniProt P08659); experiment: Biochemical firefly luciferase enzyme assay for NPC (AID 624030; active = well fitted inhibition curve with a large enough effect;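 also: purified P. pyralis luciferase at 10 nM with luciferin and ATP substrate; series mostly up to about 59 µM; 0% = DMSO and -100% = full luciferase inhibition by PTC124 control; nearly all actives have a fitted effect of over 70% in size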)
Procedure, shortened: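 Purified P. pyralis luciferase at 10 nM in 50 mM Tris Acetate (final), luminescence read within 5 minutes of enzyme addition to compounds. Activity normalised to PTC124 versus DMSO; concentration-response curves classed by r2, magnitude and activity.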

[15] = target: Peroxisome proliferator-activated receptor delta (Homo sapiens) (UniProt Q03181); experiment: qHTS assay for small molecule agonists of peroxisome proliferator-activated receptor delta signaling (AID 588534);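 also: 0% = DMSO basal wells and 100% = positive control agonist at 10 µM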
Procedure, shortened: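 Titration series tested in agonist mode on beta-lactamase reporter cells; 18 hrs at 37 C after a 5 hr pre-incubation. Readout: CCF4 fluorescence, 2 hrs RT. Hill equation gives EC50 and maximal response.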

Bile acid receptor (Homo sapiens), sequence (Q96RI1 whole entry, looked up): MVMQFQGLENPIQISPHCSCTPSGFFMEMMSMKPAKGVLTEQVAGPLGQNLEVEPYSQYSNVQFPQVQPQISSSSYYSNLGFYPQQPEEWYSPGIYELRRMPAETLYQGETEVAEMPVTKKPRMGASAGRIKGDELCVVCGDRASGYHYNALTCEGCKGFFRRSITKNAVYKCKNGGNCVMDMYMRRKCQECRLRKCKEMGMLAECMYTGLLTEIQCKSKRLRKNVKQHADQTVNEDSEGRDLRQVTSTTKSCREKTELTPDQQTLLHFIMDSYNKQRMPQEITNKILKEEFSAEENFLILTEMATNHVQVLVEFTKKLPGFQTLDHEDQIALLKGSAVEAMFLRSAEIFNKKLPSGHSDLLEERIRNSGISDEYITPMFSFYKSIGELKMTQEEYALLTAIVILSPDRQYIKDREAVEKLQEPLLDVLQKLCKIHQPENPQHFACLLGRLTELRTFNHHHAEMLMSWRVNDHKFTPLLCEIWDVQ
Peroxisome proliferator-activated receptor delta (Homo sapiens), sequence (Q03181 whole entry, looked up): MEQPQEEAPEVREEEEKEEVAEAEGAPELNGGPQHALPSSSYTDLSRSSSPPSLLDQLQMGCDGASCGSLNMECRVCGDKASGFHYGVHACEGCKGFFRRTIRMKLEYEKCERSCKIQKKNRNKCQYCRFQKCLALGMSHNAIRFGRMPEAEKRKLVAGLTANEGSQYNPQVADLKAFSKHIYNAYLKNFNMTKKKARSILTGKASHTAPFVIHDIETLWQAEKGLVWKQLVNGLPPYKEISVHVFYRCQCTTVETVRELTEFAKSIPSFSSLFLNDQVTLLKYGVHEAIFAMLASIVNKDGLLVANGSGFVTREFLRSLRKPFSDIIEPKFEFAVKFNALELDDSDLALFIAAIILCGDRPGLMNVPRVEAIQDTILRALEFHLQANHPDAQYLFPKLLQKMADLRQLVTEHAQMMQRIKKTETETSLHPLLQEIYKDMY
Thyroid hormone receptor beta (Homo sapiens), sequence (P10828 whole entry, looked up): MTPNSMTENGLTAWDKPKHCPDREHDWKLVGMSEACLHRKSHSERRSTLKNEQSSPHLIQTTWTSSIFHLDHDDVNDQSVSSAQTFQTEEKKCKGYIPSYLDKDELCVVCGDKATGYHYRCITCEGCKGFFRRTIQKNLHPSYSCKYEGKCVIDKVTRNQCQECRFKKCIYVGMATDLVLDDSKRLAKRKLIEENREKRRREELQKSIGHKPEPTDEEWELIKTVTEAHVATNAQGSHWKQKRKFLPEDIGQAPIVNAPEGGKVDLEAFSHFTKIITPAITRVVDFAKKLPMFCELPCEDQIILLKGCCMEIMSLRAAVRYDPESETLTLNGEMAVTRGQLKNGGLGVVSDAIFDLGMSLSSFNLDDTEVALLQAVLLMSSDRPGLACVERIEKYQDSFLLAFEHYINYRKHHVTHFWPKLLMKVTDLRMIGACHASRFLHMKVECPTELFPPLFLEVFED
Retinoic acid receptor RXR-alpha (Homo sapiens), sequence (P19793 whole entry, looked up): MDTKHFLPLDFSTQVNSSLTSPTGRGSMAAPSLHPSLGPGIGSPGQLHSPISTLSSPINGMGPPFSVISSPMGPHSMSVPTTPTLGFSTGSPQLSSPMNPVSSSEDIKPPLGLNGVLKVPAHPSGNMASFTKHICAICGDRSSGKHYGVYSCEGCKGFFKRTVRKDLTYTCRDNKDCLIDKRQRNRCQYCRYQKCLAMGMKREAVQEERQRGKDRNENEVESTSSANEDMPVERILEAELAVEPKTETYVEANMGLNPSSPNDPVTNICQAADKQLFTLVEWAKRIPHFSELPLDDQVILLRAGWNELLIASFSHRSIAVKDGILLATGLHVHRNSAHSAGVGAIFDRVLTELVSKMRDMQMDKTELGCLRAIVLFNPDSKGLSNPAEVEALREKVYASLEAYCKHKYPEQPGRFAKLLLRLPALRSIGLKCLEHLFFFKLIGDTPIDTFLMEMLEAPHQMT
Luciferin 4-monooxygenase (Photinus pyralis), sequence (P08659 whole entry, looked up): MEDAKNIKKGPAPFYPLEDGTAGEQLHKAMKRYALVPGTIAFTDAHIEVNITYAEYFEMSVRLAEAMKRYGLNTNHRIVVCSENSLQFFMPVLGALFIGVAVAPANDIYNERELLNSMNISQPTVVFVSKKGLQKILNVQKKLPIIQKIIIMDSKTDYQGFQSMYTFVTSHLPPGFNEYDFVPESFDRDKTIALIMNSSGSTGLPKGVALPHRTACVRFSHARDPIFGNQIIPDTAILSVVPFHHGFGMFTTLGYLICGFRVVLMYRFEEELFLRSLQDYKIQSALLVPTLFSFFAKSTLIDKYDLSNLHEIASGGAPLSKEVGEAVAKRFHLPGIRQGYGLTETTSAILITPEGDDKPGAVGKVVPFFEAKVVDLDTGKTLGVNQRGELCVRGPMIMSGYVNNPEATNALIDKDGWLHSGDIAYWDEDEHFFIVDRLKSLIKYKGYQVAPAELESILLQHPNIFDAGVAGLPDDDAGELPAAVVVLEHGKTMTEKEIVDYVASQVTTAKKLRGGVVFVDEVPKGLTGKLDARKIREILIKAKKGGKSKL
Glucocorticoid receptor (Homo sapiens), sequence (P04150 whole entry, looked up): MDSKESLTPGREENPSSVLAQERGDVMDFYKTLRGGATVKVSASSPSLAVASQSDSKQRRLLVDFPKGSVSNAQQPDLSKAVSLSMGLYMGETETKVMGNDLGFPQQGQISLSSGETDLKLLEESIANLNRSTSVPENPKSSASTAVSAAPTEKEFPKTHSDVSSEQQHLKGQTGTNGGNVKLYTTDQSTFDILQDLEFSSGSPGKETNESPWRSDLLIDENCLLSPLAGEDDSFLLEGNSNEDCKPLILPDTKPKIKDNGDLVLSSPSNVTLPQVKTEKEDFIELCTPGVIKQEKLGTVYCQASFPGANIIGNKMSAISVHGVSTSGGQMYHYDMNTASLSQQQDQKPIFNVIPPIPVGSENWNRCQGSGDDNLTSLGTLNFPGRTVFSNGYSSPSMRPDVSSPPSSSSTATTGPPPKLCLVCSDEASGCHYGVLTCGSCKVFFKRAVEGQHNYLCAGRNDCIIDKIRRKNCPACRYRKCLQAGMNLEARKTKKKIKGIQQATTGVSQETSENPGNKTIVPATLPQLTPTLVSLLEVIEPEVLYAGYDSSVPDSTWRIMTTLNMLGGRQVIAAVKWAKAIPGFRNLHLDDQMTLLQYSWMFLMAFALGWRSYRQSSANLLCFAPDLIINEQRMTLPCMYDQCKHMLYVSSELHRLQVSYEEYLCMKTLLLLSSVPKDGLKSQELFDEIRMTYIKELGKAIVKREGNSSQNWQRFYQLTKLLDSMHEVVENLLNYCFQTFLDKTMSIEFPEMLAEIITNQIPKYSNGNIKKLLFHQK
Vitamin D3 receptor (Homo sapiens), sequence (P11473 whole entry, looked up): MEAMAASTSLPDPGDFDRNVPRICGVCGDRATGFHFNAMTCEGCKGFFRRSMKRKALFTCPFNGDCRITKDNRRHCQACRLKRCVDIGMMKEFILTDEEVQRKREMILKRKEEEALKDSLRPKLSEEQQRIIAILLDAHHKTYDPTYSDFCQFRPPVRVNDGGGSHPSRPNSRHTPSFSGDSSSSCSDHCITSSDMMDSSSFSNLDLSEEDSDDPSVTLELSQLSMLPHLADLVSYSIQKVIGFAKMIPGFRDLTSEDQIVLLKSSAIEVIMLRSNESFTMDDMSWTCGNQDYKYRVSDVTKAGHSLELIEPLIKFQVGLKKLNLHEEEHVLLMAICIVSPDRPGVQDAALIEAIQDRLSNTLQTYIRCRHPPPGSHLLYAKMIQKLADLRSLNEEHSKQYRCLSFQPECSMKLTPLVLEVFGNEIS
Peroxisome proliferator-activated receptor gamma (Homo sapiens), sequence (P37231 whole entry, looked up): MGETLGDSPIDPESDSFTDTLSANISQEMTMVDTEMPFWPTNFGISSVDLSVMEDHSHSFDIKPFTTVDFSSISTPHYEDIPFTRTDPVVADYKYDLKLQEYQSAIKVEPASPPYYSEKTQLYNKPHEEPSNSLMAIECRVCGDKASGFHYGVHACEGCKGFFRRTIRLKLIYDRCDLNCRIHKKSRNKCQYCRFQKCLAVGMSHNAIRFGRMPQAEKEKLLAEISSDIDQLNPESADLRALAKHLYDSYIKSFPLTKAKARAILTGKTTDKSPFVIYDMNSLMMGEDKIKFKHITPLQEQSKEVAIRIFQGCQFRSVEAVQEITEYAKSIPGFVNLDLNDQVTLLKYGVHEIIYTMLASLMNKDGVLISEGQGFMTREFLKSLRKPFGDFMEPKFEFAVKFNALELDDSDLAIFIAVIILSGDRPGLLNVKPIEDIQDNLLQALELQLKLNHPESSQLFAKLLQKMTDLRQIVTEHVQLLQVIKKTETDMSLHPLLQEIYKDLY

| Compound | outcome [1] | activation [2] | activation [3] | max response [4] [%] | Potency [5] | Potency [6] | Potency [7] | max response [8] [%] | Potency [9] | outcome [10] | max response [11] [%] | max response [12] | activity change % (negative = inhibition) [13] | Potency [14] | outcome [15] |
| --- | --- | --- | --- | --- | --- | --- | --- | --- | --- | --- | --- | --- | --- | --- | --- |
| CS(=O)(=O)c1ccc(C(=O)C2C(=O)CCCC2=O)c([N+](=O)[O-])c1 | inactive | -1.16% (inactive) | 6.35% (inactive) | 30.2 | inactive | inactive | inactive | 11.3 | 17.8 µM (active) | inactive | -0.159 | 0.528% (inactive) | 9.38% (inactive) | inactive | – |
| C1=CC2C3C=CC(C3)C2C1 (configuration not stated) | – | -0.353% (inactive) | – | – | – | – | – | – | – | – | – | – | – | – | – |
| CCCN(CCC)c1c([N+](=O)[O-])cc(S(N)(=O)=O)cc1[N+](=O)[O-] | inactive | -1% (inactive) | -3.33% (inactive) | 53.5 | inactive | – | – | -0.936 | inactive | – | -18.5 | 2.44% (inactive) | 0.13% (inactive) | inactive | inactive |
